# Experimental data from PubChem BioAssay AID624167 (Sanford-Burnham Center for Chemical Genomics, 2012).
# Assay: inhibition of PEG-3 promoter-driven reporter – cell-based, HeLa, luciferase, CREF/GAPDH counter-screen panel, dose response (AID 624167)
# Conditions: CREF/GAPDH counter-screens; run 1, dose range 1, at 100 µM (top of the series)
row,Compound,inhibition
1,CC1=CC2/C=C(\C)CCC(O)C(O)/C=C/C(=O)C23C(=O)NC(CC(C)C)C3C1C (stereo not drawn),99.8%
2,COc1cc2nc(CN3CC=C(c4ccccc4)CC3)[nH]c(=O)c2cc1OC,56.3%
3,CC(=O)OC1CC[C@]2(C#N)[C@H]3CC[C@]4(C)[C@H](C5C=CC(=O)O5)CCC4(O)C3CCC2(O)C1 (stereo partly drawn),77.9%
4,O=C(CSC1c2ccccc2-c2ccccc21)N/N=C/c1ccccc1O,60.3%
5,COC(COC(N)=O)C1=C(N2CC2)C(=O)C(C)=C(N2CC2)C1=O (stereo not drawn),84.3%
6,CC(=O)OC1(C)CC(C)C(=O)C(C(O)CC2CC(=O)NC(=O)C2)C1 (stereo not drawn),89.5%
7,CCC(c1nnnn1-c1ccc2c(c1)OCCO2)N1CCC(n2c(=O)[nH]c3ccccc32)CC1 (stereo not drawn),92.4%
8,C=Cc1cc(OC)c2c(c1)c(=O)oc1c2cc(OC)c2c(O)ccc(C3OC(C)C(O)C(C)(O)C3O)c21 (stereo not drawn),-12.4%
